The results in this text go back to PubChem BioAssay (Tox21).

A number with no mark means an inactive call. Inconclusive results are not listed. Calls of active or inactive are those of the source. Unless noted, calls follow the shape of the dose curve; as a rule, active = well fitted curve in the direction sought with a large enough effect in the repeat runs; inconclusive = weak or mixed curves; inactive = no such curve, though single readings can be large; an effect the other way counts as inactive or inconclusive.

Test [1] concerns the target Thyrotropin-releasing hormone receptor (Homo sapiens) (UniProt P34981). As to the kind of experiment: qHTS assay to identify small molecule agonists of the thyrotropin-releasing hormone receptor (TRHR) signaling pathway (AID 1346891; calls by dose curve;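 also: HEK293 cells expressing TRHR with calcium dye readout; series mostly up to about 58 µM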). The procedure, abridged: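 Overnight-plated (18 h, 37 °C, 5% CO2) TRHR-Hek293 cells; 2 h calcium dye at 37 °C; compound in DMSO; 3-min kinetic fluorescence read.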
A general note: In qHTS, concentration-response curves come from the screen itself.

A short description of test [2]: Human pregnane X receptor (PXR) small molecule agonists, qHTS cell viability counter screen (AID 1346977). Also: nearly all actives have a fitted effect of over 50% in size. Also: potency is read from the fitted curve at half-maximal effect. The procedure, abridged: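 After a 5hr pre-incubation, PXR-Luc HepG2 cells received compounds plus positive control in DMSO and were kept 24hr at 37C. Cell viability was quantified by fluorescence from CellTiter-Fluor added for the final hour.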
Test [3] in a line: Caspase-3/7 induction in CHO-K1 cells by small molecules, qHTS cell viability counter screen (AID 1346979). Also: nearly all actives have a fitted effect of over 35% in size. Also: potency is read from the fitted curve at half-maximal effect. The method in brief:
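Multiplexed with Caspase-Glo 3/7 in CHO-K1 cells, this counter screen added CellTiter-Fluor after 16hr of compound exposure and recorded fluorescence 1hr later.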

The nature of test [4]: Caspase-3/7 induction in CHO-K1 cells by small molecules, qHTS assay (AID 1346980). Also: nearly all actives have a fitted effect of over 15% in size. The procedure, abridged:
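Wild-type cells were seeded at 1,500 per well and settled 5 hr at 37 C, 5% CO2, then exposed to DMSO-dissolved compounds for 17 hr. Caspase-Glo 3/7 reagent was added, and luminescence was read after 30min at room temperature.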

Test [5] is described as follows: Caspase-3/7 induction in HepG2 cells by small molecules, qHTS cell viability counter screen (AID 1346981). Also: series mostly up to about 92 µM; nearly all actives have a fitted effect of over 30% in size. The method in brief: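 Wild-type HepG2 cells, 2,000/well, settled 5 hr at 37 C, 5% CO2 before compound addition. Viability read by CellTiter-Fluor fluorescence, reagent added after 16 hr compound exposure, then 1 hr at 37C, in the same wells as the caspase read.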

Test [6] deals with Nuclear receptor subfamily 1 group I member 2 (Homo sapiens) (UniProt O75469). Description: Human pregnane X receptor (PXR) small molecule agonists, qHTS assay (AID 1346982). Also: nearly all actives have a fitted effect of over 35% in size. Also: potency is read from the fitted curve at half-maximal effect. The procedure, abridged:
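PXR-Luc HepG2 reporter cells (CYP3A4-driven luciferase) in 5% charcoal-stripped FBS medium, plated 5 h before compound addition, then treated 24 h at 37C. Luciferase read by ONE-Glo luminescence after 30 min at room temperature.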

The target in test [7] is Cytochrome P450 2C19 (Homo sapiens) (UniProt P33261). As to the kind of experiment: Cytochrome P450 Family 2 Subfamily C Member 19 (CYP2C19) small molecule antagonists: luciferase reporter qHTS assay (AID 1671197). Also: nearly all actives have a fitted effect of over 65% in size. Also: potency is read from the fitted curve at half-maximal effect. The procedure, abridged:
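P450-Glo CYP2C19 system: enzyme-substrate mix with compound 10 min at room temperature, then NADPH regeneration solution, 1 h at 37C. Proluciferin-to-luciferin conversion detected by luminescence after 20 min with detection reagent; ketoconazole as positive control.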

Test [8] addresses Cytochrome P450 2C9 (Homo sapiens) (UniProt P11712). Description: Cytochrome P450 Family 2 Subfamily C Member 9 (CYP2C9) small molecule antagonists: luciferase reporter qHTS assay (AID 1671198). Also: series mostly up to about 120 µM; nearly all actives have a fitted effect of over 50% in size. The procedure, abridged:
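CYP2C9 activity was measured with a P450-Glo proluciferin substrate. Enzyme–substrate mix was held with compound for 10 min at room temperature, then NADPH regeneration solution was added for 1 h at 37C. Luciferin product was read as luminescence.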
On the technique in general: Reporter assays use an easily measured gene product as a stand-in for the process of interest.

Test [9] deals with Cytochrome P450 1A2 (Homo sapiens) (UniProt P05177). Description: Cytochrome P450 Family 1 Subfamily A Member 2 (CYP1A2) small molecule antagonists: luciferase reporter qHTS assay (AID 1671199). Also: nearly all actives have a fitted effect of over 50% in size. Also: potency is read from the fitted curve at half-maximal effect. The method in brief: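 P450-Glo CYP1A2 enzyme–proluciferin substrate mix with compound 10 min at room temperature, then NADPH regeneration 1 h at room temperature. Luciferin detection reagent added, luminescence read after 20 min; furafylline positive control.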

Test [10] deals with Voltage-gated inwardly rectifying potassium channel KCNH2 (Homo sapiens) (UniProt Q12809). As to the kind of experiment: Human Ether-a-go-go-Related Gene (hERG) channel small molecule antagonists: fluorescence cell-based qHTS assay (AID 1671200).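 Also: hERG-expressing U2OS cells given a thallium stimulus after FluxOR II dye loading; series mostly up to about 77 µM; nearly all actives have a fitted effect of over 50% in size.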 The method in brief: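 Cell line hERG-U2OS; dye FluxOR II, 1 h RT dark; Tl+ stimulus; ex 480/em 540 nm, read each second for 2 min.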
Background: The hERG channel carries a current that helps repolarise heart muscle cells.

Test [11] addresses Cytochrome P450 3A4 (Homo sapiens) (UniProt P08684). Description: Cytochrome P450 Family 3 Subfamily A Member 4 (CYP3A4) small molecule antagonists: luciferase reporter qHTS assay (AID 1671201). The method in brief: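 Room-temperature assay throughout: 10 min compound–enzyme/substrate preincubation, 1 h reaction after NADPH regeneration solution, 20 min detection. Luciferin formed from proluciferin substrate is quantified by luminescence.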

For test [12], the target named is Cytochrome P450 2D6 (Homo sapiens) (UniProt P10635). Description: Cytochrome P450 Family 2 Subfamily D Member 6 (CYP2D6) small molecule antagonists: luciferase reporter qHTS assay (AID 1671196). Also: nearly all actives have a fitted effect of over 50% in size. Also: potency is read from the fitted curve at half-maximal effect. The procedure, abridged: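 Cell-free P450-Glo system: CYP2D6 with proluciferin substrate was pre-incubated with compound for 10 min, then reacted with NADPH regeneration for 1 h at room temperature. Luciferin product was detected after 20 min, and data were reported as relative luminescence units.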

Test [13] is described as follows: Caspase-3/7 induction in HepG2 cells by small molecules, qHTS assay (AID 1346978). Also: nearly all actives have a fitted effect of over 15% in size. The method in brief:
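Wild-type HepG2 cells (2,000/well) were settled 5 h at 37 C, 5% CO2, then exposed to compounds in DMSO for 17 h. Caspase-3/7 activity was read by luminescence 30 min after adding Caspase-Glo 3/7 reagent at room temperature.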

Test [14] concerns the target Nuclear receptor subfamily 1 group I member 2 (Rattus norvegicus) (UniProt Q9R1A7). Description: Rat pregnane X receptor (rPXR) activation by small molecules, qHTS assay (AID 1346983). Also: nearly all actives have a fitted effect of over 20% in size. To be noted: rPXR luciferase reporter cells, One-Glo luminescence, 24 h; max activation: hits give high values. The method in brief: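 Cell-based rPXR luciferase reporter assay, 2,000 cells per well, rested 5hr at 37 C before compound addition in DMSO, then 24 hr at 37 C. One-Glo reagent was added and luminescence read after 30 min at room temperature.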

In test [15] the target is Nuclear receptor subfamily 1 group I member 2 (Homo sapiens) (UniProt O75469). Description: CYP3A4 induction through human pregnane X receptor (PXR) by small molecules, qHTS assay (AID 1346984). Also: nearly all actives have a fitted effect of over 40% in size. The method in brief: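 DPX-2 HepG2 cells carrying a PXR response element and CYP3A4-promoter luciferase construct, treated with compounds 24 hr at 37C. Then P450-Glo CYP3A4 Luciferin-IPA substrate (3uM final) for 3 hr at 37C, One-Glo added, luminescence read.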

For test [16] the target is unchanged. Description: Human pregnane X receptor (PXR) activation by small molecules, qHTS assay (AID 1346985). Also: nearly all actives have a fitted effect of over 40% in size. The procedure, abridged:
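DPX-2 cells (HepG2 co-transfected with a PXR response element and a CYP3A4-promoter luciferase construct) were seeded at 2,000 per well, rested 5 hr at 37C, then exposed to DMSO-dissolved compounds for 24 hr. Activation was read as luciferase luminescence.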
% is scaled to controls: 0 for no effect and ±100 for the full control effect.

Sequence of Cytochrome P450 1A2 (Homo sapiens) (P05177 whole entry, looked up): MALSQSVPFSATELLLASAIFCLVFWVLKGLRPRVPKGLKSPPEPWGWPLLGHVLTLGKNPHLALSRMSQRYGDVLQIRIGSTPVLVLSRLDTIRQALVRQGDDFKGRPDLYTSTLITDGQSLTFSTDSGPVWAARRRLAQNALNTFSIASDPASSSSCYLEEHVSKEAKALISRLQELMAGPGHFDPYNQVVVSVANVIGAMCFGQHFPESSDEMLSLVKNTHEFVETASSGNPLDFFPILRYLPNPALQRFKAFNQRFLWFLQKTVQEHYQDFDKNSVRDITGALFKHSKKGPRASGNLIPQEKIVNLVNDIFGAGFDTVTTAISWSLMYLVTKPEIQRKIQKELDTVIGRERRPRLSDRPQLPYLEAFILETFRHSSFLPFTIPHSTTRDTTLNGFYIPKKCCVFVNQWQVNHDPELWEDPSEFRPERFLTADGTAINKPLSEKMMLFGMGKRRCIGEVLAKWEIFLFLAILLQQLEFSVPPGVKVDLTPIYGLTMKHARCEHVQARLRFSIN
Sequence of Cytochrome P450 2C9 (Homo sapiens) (P11712 whole entry, looked up): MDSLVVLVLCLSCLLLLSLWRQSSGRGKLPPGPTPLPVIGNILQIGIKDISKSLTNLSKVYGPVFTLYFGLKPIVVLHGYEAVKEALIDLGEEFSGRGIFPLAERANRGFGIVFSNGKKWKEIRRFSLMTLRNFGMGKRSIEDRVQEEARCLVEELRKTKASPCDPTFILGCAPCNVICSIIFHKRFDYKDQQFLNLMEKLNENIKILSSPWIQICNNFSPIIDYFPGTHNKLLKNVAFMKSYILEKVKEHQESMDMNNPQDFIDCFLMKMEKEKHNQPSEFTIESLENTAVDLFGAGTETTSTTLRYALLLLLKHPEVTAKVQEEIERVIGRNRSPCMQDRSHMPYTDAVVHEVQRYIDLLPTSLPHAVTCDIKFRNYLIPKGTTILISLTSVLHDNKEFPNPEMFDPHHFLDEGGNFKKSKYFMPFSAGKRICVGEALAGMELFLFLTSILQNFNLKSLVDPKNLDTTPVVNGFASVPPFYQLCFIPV
Sequence of Cytochrome P450 2D6 (Homo sapiens) (P10635 whole entry, looked up): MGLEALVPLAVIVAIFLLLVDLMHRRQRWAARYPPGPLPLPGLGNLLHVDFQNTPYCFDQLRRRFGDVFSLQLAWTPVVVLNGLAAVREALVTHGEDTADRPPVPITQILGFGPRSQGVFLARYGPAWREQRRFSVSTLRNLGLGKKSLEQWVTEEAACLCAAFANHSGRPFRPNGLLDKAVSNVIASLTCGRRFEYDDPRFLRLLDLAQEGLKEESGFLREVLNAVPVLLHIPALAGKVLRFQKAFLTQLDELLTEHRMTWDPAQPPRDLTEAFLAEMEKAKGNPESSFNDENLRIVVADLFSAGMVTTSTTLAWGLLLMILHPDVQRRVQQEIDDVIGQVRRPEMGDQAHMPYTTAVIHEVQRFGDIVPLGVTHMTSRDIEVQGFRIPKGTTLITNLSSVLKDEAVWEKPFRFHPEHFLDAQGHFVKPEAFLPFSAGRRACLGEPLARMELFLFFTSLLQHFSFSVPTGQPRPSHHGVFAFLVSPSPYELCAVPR
Sequence of Cytochrome P450 3A4 (Homo sapiens) (P08684 whole entry, looked up): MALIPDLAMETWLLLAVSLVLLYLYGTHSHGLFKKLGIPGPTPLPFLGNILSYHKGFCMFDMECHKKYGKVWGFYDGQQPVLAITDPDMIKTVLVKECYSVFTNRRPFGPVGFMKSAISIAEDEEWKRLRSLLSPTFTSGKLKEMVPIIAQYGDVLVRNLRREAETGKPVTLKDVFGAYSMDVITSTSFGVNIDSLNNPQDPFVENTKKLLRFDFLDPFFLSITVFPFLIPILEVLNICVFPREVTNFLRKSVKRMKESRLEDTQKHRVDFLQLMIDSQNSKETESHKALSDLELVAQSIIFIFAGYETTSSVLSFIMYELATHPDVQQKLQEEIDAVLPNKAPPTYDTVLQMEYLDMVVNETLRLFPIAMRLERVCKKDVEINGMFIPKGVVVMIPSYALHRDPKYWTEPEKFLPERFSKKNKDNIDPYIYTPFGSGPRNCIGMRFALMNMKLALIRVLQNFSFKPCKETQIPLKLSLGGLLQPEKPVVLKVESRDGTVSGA
Sequence of Voltage-gated inwardly rectifying potassium channel KCNH2 (Homo sapiens) (Q12809 whole entry, looked up): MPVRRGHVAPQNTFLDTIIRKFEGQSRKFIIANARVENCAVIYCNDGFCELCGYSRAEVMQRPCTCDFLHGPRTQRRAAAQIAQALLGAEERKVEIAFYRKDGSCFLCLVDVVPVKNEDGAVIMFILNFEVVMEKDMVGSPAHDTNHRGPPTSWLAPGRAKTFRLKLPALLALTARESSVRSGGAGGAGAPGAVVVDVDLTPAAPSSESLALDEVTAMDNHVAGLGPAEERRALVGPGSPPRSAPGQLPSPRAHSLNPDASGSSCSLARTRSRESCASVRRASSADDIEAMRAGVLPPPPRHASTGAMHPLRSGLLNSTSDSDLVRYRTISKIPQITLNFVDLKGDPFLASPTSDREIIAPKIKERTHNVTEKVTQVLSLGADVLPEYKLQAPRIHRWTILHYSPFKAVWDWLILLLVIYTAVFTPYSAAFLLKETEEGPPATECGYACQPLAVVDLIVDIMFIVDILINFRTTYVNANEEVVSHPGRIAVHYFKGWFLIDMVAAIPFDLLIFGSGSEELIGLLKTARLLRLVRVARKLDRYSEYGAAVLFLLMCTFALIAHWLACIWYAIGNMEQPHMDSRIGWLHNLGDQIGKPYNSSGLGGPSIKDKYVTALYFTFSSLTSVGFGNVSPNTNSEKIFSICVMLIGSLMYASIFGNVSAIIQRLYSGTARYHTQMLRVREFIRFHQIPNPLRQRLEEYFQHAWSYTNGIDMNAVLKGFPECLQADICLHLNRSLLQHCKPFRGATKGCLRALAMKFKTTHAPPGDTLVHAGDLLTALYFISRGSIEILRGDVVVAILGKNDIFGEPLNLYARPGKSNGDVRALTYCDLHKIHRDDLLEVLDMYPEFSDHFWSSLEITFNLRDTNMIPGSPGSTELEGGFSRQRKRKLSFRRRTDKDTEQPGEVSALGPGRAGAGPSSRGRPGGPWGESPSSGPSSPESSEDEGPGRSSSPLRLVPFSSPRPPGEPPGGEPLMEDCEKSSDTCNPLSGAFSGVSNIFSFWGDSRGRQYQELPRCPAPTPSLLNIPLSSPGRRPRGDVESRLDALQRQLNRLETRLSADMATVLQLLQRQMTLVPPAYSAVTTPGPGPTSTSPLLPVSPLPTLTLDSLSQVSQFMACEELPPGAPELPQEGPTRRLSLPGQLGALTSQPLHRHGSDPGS
Sequence of Cytochrome P450 2C19 (Homo sapiens) (P33261 whole entry, looked up): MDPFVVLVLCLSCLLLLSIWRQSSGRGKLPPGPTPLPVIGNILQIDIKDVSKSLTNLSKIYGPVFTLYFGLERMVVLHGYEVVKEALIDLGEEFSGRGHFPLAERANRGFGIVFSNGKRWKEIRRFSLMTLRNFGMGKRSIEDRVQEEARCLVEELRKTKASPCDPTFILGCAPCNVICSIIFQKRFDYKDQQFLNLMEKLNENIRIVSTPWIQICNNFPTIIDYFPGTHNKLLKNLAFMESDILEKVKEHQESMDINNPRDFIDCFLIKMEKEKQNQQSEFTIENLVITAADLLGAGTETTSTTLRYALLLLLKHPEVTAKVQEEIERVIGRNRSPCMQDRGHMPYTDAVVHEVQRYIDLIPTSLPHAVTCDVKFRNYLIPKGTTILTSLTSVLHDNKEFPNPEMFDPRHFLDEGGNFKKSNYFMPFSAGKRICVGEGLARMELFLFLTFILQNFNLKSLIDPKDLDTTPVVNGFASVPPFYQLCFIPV
Sequence of Nuclear receptor subfamily 1 group I member 2 (Homo sapiens) (O75469 whole entry, looked up): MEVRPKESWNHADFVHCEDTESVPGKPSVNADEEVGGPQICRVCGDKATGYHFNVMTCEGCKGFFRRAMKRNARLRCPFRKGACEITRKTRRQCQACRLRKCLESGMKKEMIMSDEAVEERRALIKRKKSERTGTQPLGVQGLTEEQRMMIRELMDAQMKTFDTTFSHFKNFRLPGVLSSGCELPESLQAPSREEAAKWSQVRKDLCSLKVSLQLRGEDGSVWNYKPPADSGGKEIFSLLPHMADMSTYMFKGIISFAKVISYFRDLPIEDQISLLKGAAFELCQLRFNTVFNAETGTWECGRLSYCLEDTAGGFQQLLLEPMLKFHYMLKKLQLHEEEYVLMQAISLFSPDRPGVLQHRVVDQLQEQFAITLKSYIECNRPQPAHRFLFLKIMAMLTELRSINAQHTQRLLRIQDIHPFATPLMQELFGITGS
Sequence of Thyrotropin-releasing hormone receptor (Homo sapiens) (P34981 whole entry, looked up): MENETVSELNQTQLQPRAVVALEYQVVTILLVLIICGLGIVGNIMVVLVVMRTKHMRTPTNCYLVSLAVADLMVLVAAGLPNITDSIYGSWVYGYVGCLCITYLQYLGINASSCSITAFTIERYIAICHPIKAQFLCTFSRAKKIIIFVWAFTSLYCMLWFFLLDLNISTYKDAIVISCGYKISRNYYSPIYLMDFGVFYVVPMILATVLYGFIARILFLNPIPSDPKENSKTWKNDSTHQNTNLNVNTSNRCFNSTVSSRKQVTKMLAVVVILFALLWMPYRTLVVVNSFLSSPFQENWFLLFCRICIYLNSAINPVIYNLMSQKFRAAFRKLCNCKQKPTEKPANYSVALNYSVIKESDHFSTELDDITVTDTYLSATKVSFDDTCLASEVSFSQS
Sequence of Nuclear receptor subfamily 1 group I member 2 (Rattus norvegicus) (Q9R1A7 whole entry, looked up): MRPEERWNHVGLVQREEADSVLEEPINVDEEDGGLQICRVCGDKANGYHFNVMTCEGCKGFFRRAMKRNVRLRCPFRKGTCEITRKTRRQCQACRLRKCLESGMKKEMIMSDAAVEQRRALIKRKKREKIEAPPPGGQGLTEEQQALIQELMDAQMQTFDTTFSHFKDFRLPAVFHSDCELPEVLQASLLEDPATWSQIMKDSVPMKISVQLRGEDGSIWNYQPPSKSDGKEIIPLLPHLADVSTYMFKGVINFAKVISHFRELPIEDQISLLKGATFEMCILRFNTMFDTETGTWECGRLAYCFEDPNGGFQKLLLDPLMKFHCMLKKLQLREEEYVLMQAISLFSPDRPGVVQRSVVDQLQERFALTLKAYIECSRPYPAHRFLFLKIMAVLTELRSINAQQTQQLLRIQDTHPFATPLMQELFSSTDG

In the case of `CN1C(=O)CC(C)(c2ccccc2)C1=O` (stereo not given), the Potency entry in [1], in test [2], in test [3], in [5], in test [6] and in test [7] was “inactive” each time. The Potency entry in test [8], in [9], in test [10] and in test [11] was “inactive” in each case. The call in [4] was inactive.

With `c1ccc(COCc2ccccc2)cc1`, the Potency entry in [1], in test [2], in [3], in [5], in test [6] and in [12] was “inactive” in each case. In addition, the Potency result in test [9], in test [10] and in test [11] was “inactive” each time. Besides, in [4], the molecule was called inactive.

On to `Cc1cc(C(=C2C=CC(=Nc3ccc(S(=O)(=O)O)cc3S(=O)(=O)O)C=C2)c2ccc(Nc3ccc(S(=O)(=O)O)cc3)cc2)ccc1N`, for which the Potency result in [1], in test [2], in test [3], in test [6], in test [9] and in test [10] was “inactive” throughout. In [11], the Potency result was “inactive”. Further, in test [4], the molecule was called inactive.

With `OC(CCCN1CCCCC1)(c1ccccc1)c1ccccc1`, the Potency result in test [1], in test [13], in test [3], in [5], in [6] and in [8] was “inactive” each time. Further, the Potency entry in [9] and in [10] was “inactive” throughout. Moreover, the molecule was classed as inactive in test [4]. Besides, the Potency in test [12] is 110 nM (active).

For the molecule `CCc1c2c(nc3ccc(OC(=O)N4CCC(N5CCCCC5)CC4)cc13)-c1cc3c(c(=O)n1C2)COC(=O)[C@]3(O)CC`, the Potency entry in test [1], in test [2], in test [3], in test [6], in test [15] and in test [16] was “inactive” throughout. Besides, the Potency result in [12], in test [8], in test [9], in [10] and in test [11] was “inactive” throughout. Also, in [4], the result was inactive. Further, the max activation in test [14] is -2.7%.

On to `C=CC(=O)NCOCC(C)C`, for which the Potency entry in test [1], in test [2], in test [3], in test [5], in [6] and in test [12] was “inactive” throughout. Further, the Potency result in test [7], in test [8], in [10] and in test [11] was “inactive” each time. In [4], the result was inactive.

For `CC(C)(O)c1ccccc1CC[C@@H](SCC1(CC(=O)O)CC1)c1cccc(/C=C/c2ccc3ccc(Cl)cc3n2)c1`, the Potency result in test [1], in test [2], in test [5], in test [6], in test [15] and in test [12] was “inactive” in each case. The Potency entry in test [7], in test [8], in test [9], in test [10] and in test [11] was “inactive” each time. Besides, the outcome in test [4] was inactive.

Consider `O=C(CCCCCCC(=O)Nc1ccccc1)NO`, for which the Potency result in test [1], in test [15], in test [16], in [10] and in [11] was “inactive” throughout. The Potency in test [2] was 8.41 µM (active); in [3], 13.3 µM (active); in [6] it was 7.5 µM (active); in test [12], 5490 nM (active); in [7], 7.76 µM (active); in test [9], 12.9 µM (active). Moreover, the max activation in test [14] is -13.8%.

Regarding `CCC(=O)Oc1ccc(/C(CC)=C(\CC)c2ccc(OC(=O)CC)cc2)cc1`, the Potency entry in [1], in test [13], in [12], in test [7], in [8] and in [9] was “inactive” in each case. In test [10], the Potency entry is “inactive”. Moreover, the Potency in test [3] is 61.1 µM (active).
